Laboratory results reported in the supplement of paper PMC10338343.
± gives the standard deviation.

tested on: MILI (PIWIL2) piRISC loaded with L1MC piRNA (26 nt); experiment: pre-steady-state target cleavage rate (min^-1); guide: L1MC piRNA 5'p-UAACUAAAUACUAUGCAAGCUGUAGG; MIWI and MILI are mouse PIWI proteins and EfPiwi is from a freshwater sponge; tags in brackets are library labels; higher = faster piRNA-guided slicing of the target; details: auxiliary factor: 500 nM mouse GTSF1
Procedure, shortened: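 In HEPES–potassium acetate buffer at 33 °C, […] transcribed, DNA-blocked target RNA library was mixed with 1 nM active affinity-purified piRISC carrying one synthetic guide, with or without 500 nM GTSF1 partner protein, for 0–8 or 0–960 min. Uncleaved targets were sequenced and normalised to depth and to weakly complementary targets; three trials were pooled and k3 was capped at 0.0001 min^-1. The pre-steady-state cleavage rate followed from a burst-and-steady-state fit.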
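Further: 1 nM active piRISC with 0.1 nM target library at 33 °C single turnover.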

Row | Sequence | pre-steady-state target cleavage rate
1 | UCCUGGAUGUCCUAGCUUAGUAUUUAGUUA | 0.0102 ± 0.0041
2 | UCCUGGAACACCUUGCAUAGUUUUUAGUUA | 0.0237 ± 0.0067
3 | UCCUGGAUGUCGUUGGAUAGUAUUUAGUUA | 0.0108 ± 0.0042
4 | UCCUGGAUGUCCUUGCAUAGAUAUUAGUUA | 0.00447 ± 0.0038
5 | UCCUGGAUGUGCUUGCAUUCUAUUUAGUUA | 0.0101 ± 0.004
6 | UCCUGGAACAGCUUGCUAUGUAUUUAGUAA | 0.0125 ± 0.0054
7 | UCCUGGAUCAGCUUGCAUACUAUUUACAAA | 0.0104 ± 0.0042
8 | UCCUGGAUGAGGAAGCAUAGUAUUUAGUAA | 0.0509 ± 0.013
9 | UCCUGGAUGUCGAACGAUGGUAUUUAGUUA | < 0.0001
10 | UCCUGGAACAGCUUCGUUAGUAUUUAGUAA | 0.115 ± 0.017
11 | UCCUGGAACAGCUACCAUAGUAUUUAGAAA | 0.0138 ± 0.0052
12 | UCCUGGAUCAGCUUGCUUAGUAUUUUCAAA | 0.0126 ± 0.0057
13 | UCCUGGUACAGCUUGCAAUGUAUUUAGUAA | 0.0576 ± 0.013
14 | UCCUGGAUCAGCUUGCAUAGUAUUAUCUUA | 0.0326 ± 0.0079
15 | UCCUGGAUGUCGAUGCAUAGUAAUUAGUAA | 0.0439 ± 0.013
16 | UCCUGCUACAGCUUGGUAAGUAUUUAGUAA | 0.207 ± 0.039
17 | UCCUGGAUGUCGAACCAUAGUAUUUAGCUUA | < 0.0001

Row | Sequence | pre-steady-state target cleavage rate
18 | UCCUGGAUGAGCUUCGAUAGUAUUUAGUAA | 0.0558 ± 0.012
19 | UCCUGGAUCAGCUUGCAUAGAAUAUAGUUA | 0.042 ± 0.012
20 | UCCUGGAUGUCGAAGCAUAGUAUUAUAGUUA | 0.0614 ± 0.014
21 | UCCUGGAACAGCUUGCAUAUGUAUUUAGUUA | 0.00424 ± 0.0037
22 | UCCUGGAUGUCGAAGCAUAGUAAUUAGUUA | 0.00988 ± 0.0037
23 | UCCUGGAUCUGCUUGCAUAGUAUUUUCAAA | 0.0366 ± 0.0094
24 | UCCUGGAUGUCGAACGUAUCUAUUUAGGUA | < 0.0001
25 | UCCUGGAUGUCGAUGCAUAGUAAUUUGUUA | 0.00959 ± 0.0053
26 | UCCUGGAUCAGGUUCCAUAGUAUUUAGUUA | 0.00709 ± 0.004
27 | UCCUGGAUGAGCUUGCAUAGUAUUUUCAUA | 0.0108 ± 0.0059
28 | UCCUGGAACAGGAAGCAUAGUAUUUACAAA | 0.061 ± 0.02
29 | UCCUGGAUGUGCUUGCAUACUAUUUUGUUA | 0.00854 ± 0.0058
30 | UCCUGGAACAGCUUGCAAAGAAUUUAGUUA | 0.102 ± 0.037
31 | UCCUGGAUGUCGAAGCAUAGUCUUUAGUUA | 0.0102 ± 0.0051
32 | UCCUGCUACAGCUACGAUAGUAUUUAGUAA | 0.185 ± 0.035
33 | UCCUGGAACAGCUUGCAAAGUAUUUACUUA | 0.122 ± 0.027

same assay, conditions: auxiliary factor: none (no GTSF1)

Row | Sequence | pre-steady-state target cleavage rate
34 | UCCUGGAUGUCGAAGCAUUGUAUAUAGUUA | < 0.0001
35 | UCCUGGAUGUCGAACGUAACAAUUUAGUUA | < 0.0001
36 | UCCUGGAUGUCGAACCAUAGUAAAAAGUUA | < 0.0001
37 | UCCUGGAUGUCGAAGCAUAUAUUUAGUUA | < 0.0001
38 | UCCUGGAUGUCGAAGCAUACAUUUUAGUUA | < 0.0001
39 | UCCUGGAUGUCGAACCAUAGUAUUAGUUA | < 0.0001
40 | UCCUGGAUGUCGAACGUAUCUAUUCUAGUUA | < 0.0001
